Experimental data from the supplement of paper PMC10849652.
Of roughly 8,800 targets only a part is listed; those with a hit were picked by preference. About 0.5% of all pairs of compound and target were hits. Values without a mark were called inactive.

How the values were obtained:
Experiment in all cases: log2 fold change, soluble protein after heating vs DMSO (PISA); higher = thermal stabilisation; K562 lysate, 10 uM; active = over 0.2 and 3.5 SD of the protein, either way, in both replicates (recomputed)
erlotinib = compound: C#Cc1cccc(Nc2ncnc3cc(OCCOC)c(OCCOC)cc23)c1 [erlotinib]
Outline: (§1)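 Log-two fold change in thermal stability relative to solvent controls is reported from duplicates. For each sample, crude K562 extract from dounce-homogenised pellets in PBS pH 7.4 with 1 mM MgCl2, at 1 mg/mL protein, was treated with 10 μM compound for 30 min. Aliquots heated for 3 min across 48°C-58°C were pooled, brought to 0.5% NP-40 at 4°C and cleared at 21,000xg for 90 min. The supernatant was quantified by TMTpro 16plex LC-MS/MS with channel sums equalised.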

[1] = compound: C/C(=N\NC(=O)C1=CC(=CC=C1)S(=O)(=O)N2CCOCC2)/C3=C(C=CC(=C3)Cl)O
Outline: as §1

[2] = compound: C1=CC(=CC=C1C2=NC3=C(N2)C=C(C=C3)C(=O)N)OC4=CC=C(C=C4)Cl
Outline: as §1

[3] = compound: C1=CC2=C(C=CC(=C2)/C=C\3/C(=O)NC(=NCC4=CC=CS4)S3)N=C1
Outline: as §1

[4] = compound: C1=CC2=NC=CN=C2C=C1/C=C/3\C(=O)NC(=O)S3
Outline: as §1

[5] = compound: C1=CC=C(C=C1)C2=NC(=C(N2)C3=CC=NC=C3)C4=CC(=C(C=C4)Cl)O
Outline: as §1

[6] = compound: C1=CC=C2C(=C1)C3=NNC4=CC=CC(=C43)C2=O
Outline: as §1

[7] = compound: C1CCN(C1)C(=O)NC2=CC=CC(=C2)NC3=NC=C(C(=N3)NCCC4=CN=CN4)Br
Outline: as §1

[8] = compound: C1CN(CCC1(CC2=CC=C(C=C2)Cl)N)C3=NC=NC4=C3C=CN4
Outline: as §1

IRAK-1-4 Inhibitor I = compound: C1COCCN1CCN2C3=CC=CC=C3N=C2NC(=O)C4=CC(=CC=C4)[N+](=O)[O-] [IRAK-1-4 Inhibitor I]
Outline: as §1

ibrutinib = compound: C=CC(=O)N1CCC[C@@H](n2nc(-c3ccc(Oc4ccccc4)cc3)c3c(N)ncnc32)C1 [ibrutinib]
Outline: as §1

[9] = compound: CC(=O)c1cnc2ccc(-c3cc(Cl)c(O)c(Cl)c3)nc2c1N[C@H]1CC[C@H](CN(C)C)CC1
Outline: as §1

ralimetinib = compound: CC(C)(C)Cn1c(N)nc2ccc(-c3[nH]c(C(C)(C)C)nc3-c3ccc(F)cc3)nc21 [ralimetinib]
Outline: as §1

[10] = compound: CC(C)(O)CC(=O)NCCn1ccc2ncnc(Nc3ccc(Oc4cccc(C(F)(F)F)c4)c(Cl)c3)c21
Outline: as §1

[11] = compound: CC(C)C1=C2N=C(C=C(N2N=C1)NCC3=CC=CC=C3)NCCCCCCN
Outline: as §1

[12] = compound: CC1=C(C(CC(=O)N1)C2=CC=C(C=C2)C(F)(F)F)C(=O)NC3=C(C=C4C(=C3)C=NN4)F
Outline: as §1

[13] = compound: CC1=C(C2=C(C=C1)C(=O)C3=CC=CC=C3N2CCCN)C
Outline: as §1

[14] = compound: CC1=C(C=C(C=C1)NC(=O)C2=CC(=CC=C2)C(C)(C)C#N)NC3=CC4=C(C=C3)N=CN(C4=O)C
Outline: as §1

[15] = compound: CC1=C(C=C(C=C1)NC(=O)C2=CC(=CC=C2)N(C)C)NC(=O)C3=CC=C(C=C3)O
Outline: as §1

[16] = compound: CC1=CC=C(C=C1)SC2=C3C=C(SC3=CN=C2)C(=O)N
Outline: as §1

Sequence of UniProt Q9BSJ2 (Q9BSJ2 whole entry, looked up): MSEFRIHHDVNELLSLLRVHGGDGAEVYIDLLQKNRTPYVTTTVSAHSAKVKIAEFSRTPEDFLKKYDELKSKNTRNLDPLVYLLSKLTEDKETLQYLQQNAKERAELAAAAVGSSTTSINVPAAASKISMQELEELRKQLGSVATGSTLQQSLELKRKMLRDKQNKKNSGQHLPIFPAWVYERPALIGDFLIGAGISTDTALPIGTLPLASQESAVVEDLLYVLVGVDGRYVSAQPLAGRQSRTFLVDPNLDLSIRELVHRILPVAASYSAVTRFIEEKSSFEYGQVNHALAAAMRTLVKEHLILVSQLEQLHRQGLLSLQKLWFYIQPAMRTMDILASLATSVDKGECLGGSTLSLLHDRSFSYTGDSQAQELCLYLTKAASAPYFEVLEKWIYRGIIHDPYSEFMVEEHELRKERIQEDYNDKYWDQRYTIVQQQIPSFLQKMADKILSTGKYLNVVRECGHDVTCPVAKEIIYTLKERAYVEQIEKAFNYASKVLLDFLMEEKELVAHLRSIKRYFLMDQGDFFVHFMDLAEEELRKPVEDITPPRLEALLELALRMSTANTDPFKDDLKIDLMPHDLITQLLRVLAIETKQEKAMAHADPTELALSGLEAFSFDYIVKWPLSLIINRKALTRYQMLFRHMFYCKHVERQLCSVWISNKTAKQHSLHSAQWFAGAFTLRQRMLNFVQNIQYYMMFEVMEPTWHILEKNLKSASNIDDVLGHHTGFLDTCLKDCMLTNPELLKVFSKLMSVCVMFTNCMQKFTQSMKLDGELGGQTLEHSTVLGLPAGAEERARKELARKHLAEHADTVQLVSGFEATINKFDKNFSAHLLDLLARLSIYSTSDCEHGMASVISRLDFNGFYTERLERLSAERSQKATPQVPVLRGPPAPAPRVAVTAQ
Sequence of UniProt P67936 (P67936 whole entry, looked up): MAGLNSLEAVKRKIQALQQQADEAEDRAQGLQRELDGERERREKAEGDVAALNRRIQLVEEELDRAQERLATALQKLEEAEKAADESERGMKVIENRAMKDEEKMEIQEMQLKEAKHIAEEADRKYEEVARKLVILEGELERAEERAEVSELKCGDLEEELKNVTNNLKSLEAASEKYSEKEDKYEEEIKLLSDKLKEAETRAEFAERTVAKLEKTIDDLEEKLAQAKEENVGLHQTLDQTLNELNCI
Sequence of UniProt Q9UJT0 (Q9UJT0 whole entry, looked up): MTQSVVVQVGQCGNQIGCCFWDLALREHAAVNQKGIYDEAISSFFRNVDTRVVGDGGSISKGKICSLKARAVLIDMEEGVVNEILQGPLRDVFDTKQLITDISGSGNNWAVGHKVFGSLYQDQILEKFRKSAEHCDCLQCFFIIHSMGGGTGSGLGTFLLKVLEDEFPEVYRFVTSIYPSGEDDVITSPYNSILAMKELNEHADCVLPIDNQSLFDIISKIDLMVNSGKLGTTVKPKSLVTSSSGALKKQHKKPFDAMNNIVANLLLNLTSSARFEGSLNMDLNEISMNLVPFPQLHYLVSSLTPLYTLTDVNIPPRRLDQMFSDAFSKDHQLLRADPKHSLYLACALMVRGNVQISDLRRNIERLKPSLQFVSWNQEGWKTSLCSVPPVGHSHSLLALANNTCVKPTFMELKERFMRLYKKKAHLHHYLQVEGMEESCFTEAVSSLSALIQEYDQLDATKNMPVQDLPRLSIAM
Sequence of UniProt P07437 (P07437 whole entry, looked up): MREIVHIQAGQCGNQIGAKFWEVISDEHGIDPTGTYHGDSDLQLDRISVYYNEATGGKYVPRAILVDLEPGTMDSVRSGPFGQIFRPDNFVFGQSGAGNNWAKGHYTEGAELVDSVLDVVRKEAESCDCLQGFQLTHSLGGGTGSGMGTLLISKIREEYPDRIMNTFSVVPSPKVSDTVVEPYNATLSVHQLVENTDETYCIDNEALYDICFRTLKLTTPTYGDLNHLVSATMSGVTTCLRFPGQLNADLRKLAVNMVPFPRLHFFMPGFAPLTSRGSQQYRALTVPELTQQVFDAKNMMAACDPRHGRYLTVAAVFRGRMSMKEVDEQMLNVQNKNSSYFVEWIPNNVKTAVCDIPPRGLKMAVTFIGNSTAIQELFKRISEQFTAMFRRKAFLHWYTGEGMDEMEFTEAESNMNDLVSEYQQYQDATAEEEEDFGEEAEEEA
Sequence of UniProt O95801 (O95801 whole entry, looked up): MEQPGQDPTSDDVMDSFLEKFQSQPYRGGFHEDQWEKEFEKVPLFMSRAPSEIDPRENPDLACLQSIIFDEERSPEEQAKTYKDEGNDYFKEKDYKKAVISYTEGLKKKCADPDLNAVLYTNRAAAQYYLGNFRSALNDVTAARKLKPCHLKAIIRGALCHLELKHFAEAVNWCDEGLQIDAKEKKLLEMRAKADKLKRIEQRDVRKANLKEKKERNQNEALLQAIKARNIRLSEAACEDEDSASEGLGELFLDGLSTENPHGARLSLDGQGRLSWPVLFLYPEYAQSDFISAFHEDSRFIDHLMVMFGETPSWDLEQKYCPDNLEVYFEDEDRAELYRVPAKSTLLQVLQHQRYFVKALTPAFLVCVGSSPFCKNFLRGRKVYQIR
Sequence of UniProt Q5U3C3 (Q5U3C3 whole entry, looked up): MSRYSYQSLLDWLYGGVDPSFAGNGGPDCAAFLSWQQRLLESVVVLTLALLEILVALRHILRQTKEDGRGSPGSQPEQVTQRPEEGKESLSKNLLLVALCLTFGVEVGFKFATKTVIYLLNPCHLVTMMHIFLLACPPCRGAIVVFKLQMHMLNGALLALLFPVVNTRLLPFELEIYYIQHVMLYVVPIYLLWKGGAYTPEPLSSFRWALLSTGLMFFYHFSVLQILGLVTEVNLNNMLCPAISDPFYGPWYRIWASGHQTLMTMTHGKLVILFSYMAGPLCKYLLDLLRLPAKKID
Sequence of UniProt P42167 (P42167 whole entry, looked up): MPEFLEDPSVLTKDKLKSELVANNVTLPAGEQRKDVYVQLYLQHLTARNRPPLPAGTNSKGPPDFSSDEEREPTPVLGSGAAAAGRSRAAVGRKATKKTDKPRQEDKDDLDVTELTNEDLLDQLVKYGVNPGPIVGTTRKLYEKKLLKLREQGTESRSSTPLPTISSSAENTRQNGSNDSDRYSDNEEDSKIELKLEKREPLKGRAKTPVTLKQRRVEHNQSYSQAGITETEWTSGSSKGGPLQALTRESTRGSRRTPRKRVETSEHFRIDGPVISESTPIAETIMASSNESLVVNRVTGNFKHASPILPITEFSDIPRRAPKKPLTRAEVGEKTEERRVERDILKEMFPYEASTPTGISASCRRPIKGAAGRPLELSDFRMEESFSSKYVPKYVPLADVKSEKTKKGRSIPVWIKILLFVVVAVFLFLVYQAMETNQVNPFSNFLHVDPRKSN
Sequence of UniProt Q9UKE5 (Q9UKE5 whole entry, looked up): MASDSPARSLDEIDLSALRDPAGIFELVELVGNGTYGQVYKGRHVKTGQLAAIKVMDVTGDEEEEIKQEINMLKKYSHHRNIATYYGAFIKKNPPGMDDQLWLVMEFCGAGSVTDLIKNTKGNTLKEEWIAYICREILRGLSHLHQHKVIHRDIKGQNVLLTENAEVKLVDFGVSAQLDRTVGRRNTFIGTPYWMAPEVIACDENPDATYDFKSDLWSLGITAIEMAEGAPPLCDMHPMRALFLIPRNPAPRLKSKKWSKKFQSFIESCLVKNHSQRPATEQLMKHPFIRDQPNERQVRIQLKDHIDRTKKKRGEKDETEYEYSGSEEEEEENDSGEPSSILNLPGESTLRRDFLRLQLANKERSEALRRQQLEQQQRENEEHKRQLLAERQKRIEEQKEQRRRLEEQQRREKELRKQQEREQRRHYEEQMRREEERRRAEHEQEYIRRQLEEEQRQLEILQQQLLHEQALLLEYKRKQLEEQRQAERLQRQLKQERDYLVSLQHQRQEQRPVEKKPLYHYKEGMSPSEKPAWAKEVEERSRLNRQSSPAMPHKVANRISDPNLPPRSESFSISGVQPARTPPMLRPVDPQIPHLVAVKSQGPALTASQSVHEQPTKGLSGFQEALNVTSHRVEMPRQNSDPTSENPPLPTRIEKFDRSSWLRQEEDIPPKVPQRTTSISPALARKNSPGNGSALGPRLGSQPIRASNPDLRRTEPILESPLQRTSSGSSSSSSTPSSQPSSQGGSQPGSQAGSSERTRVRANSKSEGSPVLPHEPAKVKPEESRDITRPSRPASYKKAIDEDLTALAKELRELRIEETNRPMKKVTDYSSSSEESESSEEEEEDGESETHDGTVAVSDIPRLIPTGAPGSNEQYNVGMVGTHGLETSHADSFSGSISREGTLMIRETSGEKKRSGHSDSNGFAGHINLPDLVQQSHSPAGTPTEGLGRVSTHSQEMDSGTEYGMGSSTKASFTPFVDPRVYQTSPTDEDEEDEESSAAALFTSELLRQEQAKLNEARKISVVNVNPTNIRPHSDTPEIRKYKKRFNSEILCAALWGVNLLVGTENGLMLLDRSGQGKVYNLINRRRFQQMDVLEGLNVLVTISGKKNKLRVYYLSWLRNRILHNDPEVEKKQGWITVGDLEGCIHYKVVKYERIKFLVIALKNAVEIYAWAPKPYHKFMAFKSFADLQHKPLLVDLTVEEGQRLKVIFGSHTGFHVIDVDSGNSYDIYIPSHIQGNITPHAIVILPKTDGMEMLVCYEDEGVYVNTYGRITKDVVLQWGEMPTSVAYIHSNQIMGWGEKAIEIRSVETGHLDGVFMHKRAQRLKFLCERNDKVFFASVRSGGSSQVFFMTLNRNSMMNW
Sequence of UniProt P04818 (P04818 whole entry, looked up): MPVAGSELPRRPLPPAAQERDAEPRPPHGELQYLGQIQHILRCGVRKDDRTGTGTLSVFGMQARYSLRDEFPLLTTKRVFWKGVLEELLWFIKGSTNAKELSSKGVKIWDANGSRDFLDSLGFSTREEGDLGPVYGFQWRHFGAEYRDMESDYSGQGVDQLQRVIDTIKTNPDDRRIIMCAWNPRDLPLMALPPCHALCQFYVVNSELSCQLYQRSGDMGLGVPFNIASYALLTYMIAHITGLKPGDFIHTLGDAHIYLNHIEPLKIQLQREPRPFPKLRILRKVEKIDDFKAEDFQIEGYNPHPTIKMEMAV

Target	log2 fold change (erlotinib)	log2 fold change [1]	log2 fold change [2]	log2 fold change [3]	log2 fold change [4]	log2 fold change [5]	log2 fold change [6]	log2 fold change [7]	log2 fold change [8]	log2 fold change (IRAK-1-4 Inhibitor I)	log2 fold change (ibrutinib)	log2 fold change [9]	log2 fold change (ralimetinib)	log2 fold change [10]	log2 fold change [11]	log2 fold change [12]	log2 fold change [13]	log2 fold change [14]	log2 fold change [15]	log2 fold change [16]
TUBB4B (UniProt P68371)	0.008	-0.059	0.019	-0.018	0.005	-0.024	-0.011	0.019	0.03	0.04	-0.012	0.029	0.026	0.029	0.02	0.011	0.022	-0.05	0.035	0.018
TDRD3 isoform 3 (UniProt Q9H7E2)	0.051	-0.029	-0.019	0.086	0.005	0.257	-0.085	-0.059	0	0.051	-0.03	0.009	-0.094	0.01	-0.018	-0.073	-0.004	0	-0.102	0.026
TUBGCP2 isoform 4 (UniProt Q9BSJ2)	0.036	-0.048	0.012	0.025	0.014	-0.005	-0.029	-0.014	0.004	-0.041	-0.001	0.042	-0.007	-0.016	-0.006	0.011	-0.023	0.035	0.048	-0.017
TTC4 (UniProt O95801)	0.01	0.013	0.001	0.003	0.005	0.007	-0.038	-0.029	0.025	-0.008	0.002	0.015	0.005	0.011	0.03	-0.029	-0.033	0.026	0.029	0
TUBE1 (UniProt Q9UJT0)	0.051	-0.267	0.095	-0.059	-0.063	-0.078	-0.033	-0.113	0.047	0.023	0.065	-0.017	0.05	-0.034	0.024	-0.001	0.027	-0.02	0.001	-0.03
TOR3A (UniProt Q9H497)	0	0.002	0.006	-0.008	-0.01	-0.012	-0.087	0.039	0.013	0.021	0.008	0.023	0.002	-0.017	-0.001	0.018	-0.022	-0.036	0.018	0.365 (active)
TGFBRAP1 (UniProt Q8WUH2)	0.015	0.057	-0.016	-0.002	-0.018	-0.02	-0.056	0.023	0.006	-0.026	0.002	0.022	0.011	0.025	-0.014	0.007	0.015	-0.005	0.009	-0.012
TMEM164 (UniProt Q5U3C3)	0.067	-0.141	-0.009	-0.093	0.104	-0.056	-0.211	-0.057	0.153	0.094	0.053	-0.066	-0.171	-0.252	-0.035	-0.184	-0.153	0.255	0.027	-0.061
TRMT10A (UniProt Q8TBZ6)	-0.003	-0.26	-0.007	-0.018	-0.024	0.018	0.252 (active)	-0.017	0.044	0.044	-0.002	-0.003	0.021	-0.01	-0.033	0.009	-0.031	0.06	-0.022	0.07
TYMS (UniProt P04818)	0.016	0.041	0.011	-0.032	0.032	-0.026	0.019	0.035	-0.004	-0.008	-0.041	-0.017	0.014	0.029	0.01	0.001	0.043	-0.005	-0.001	-0.022
TNIK isoform 4 (UniProt Q9UKE5)	-0.015	-0.037	-0.035	0.119	0.003	0.125	0.244	0.113	-0.031	-0.019	0.008	0.374 (active)	-0.024	-0.005	0.046	-0.013	-0.019	0.186	-0.012	-0.068
TROAP (UniProt Q12815)	-0.023	-0.02	0.028	-0.036	-0.054	0.017	-0.027	0.035	0.104	-0.011	0.191	-0.096	0.042	-0.02	0.037	0.011	0.02	-0.006	0.08	-0.25
TUBB (UniProt P07437)	0.029	-0.017	0.014	-0.006	0.008	0.008	-0.03	0.006	0.043	0.027	-0.013	0.011	0.038	-0.009	0.037	0.049	0.003	0.007	0.014	0.009
TMPO (UniProt P42167)	-0.016	0.021	-0.021	-0.027	0.014	-0.029	-0.073	-0.019	-0.032	-0.002	-0.003	0.009	0.018	-0.001	-0.044	0.006	0.005	-0.043	-0.006	-0.064
TRMT2A (UniProt Q8IZ69)	-0.042	-0.015	-0.007	0.012	-0.012	-0.012	-0.004	-0.005	0.002	-0.007	0.002	0.005	0.026	-0.005	0.001	0.012	-0.007	-0.03	0.035	0.008
TPM4 isoform 2 (UniProt P67936)	-0.06	0.011	-0.048	0.067	0.002	0.024	-0.016	0.016	-0.015	-0.022	-0.062	0.016	-0.005	0.032	-0.034	-0.027	-0.025	-0.06	-0.004	0
